In PubChem BioAssay (NCATS):
“And” between values parts separate entries of the source, which are not always exact repeats. Equal values may be shown once. Records with an inconclusive call do not appear. The source made the active and inactive calls. Unless noted, the call rests on the fitted dose curve; in most records, active means well fitted curve in the direction sought with a large enough effect; inconclusive means small, poorly fitted or top-dose-only effect, or another doubt; inactive means no such curve, though single readings can be large; an effect the other way counts as inactive or inconclusive.

How the values were obtained:
[1] = qHTS assay for small molecule disruptors of the mitochondrial membrane potential - 1 hr assay (AID 651754; calls by dose curve; further: on the % scale 0 is the no-effect control and ±100 the full control effect; nearly all actives have a fitted effect of over 35% in size)
In short: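 HepG2 cells, attached overnight at 37C, were exposed to compound or DMSO vehicle for 1 hr at 37C, 5% CO2, then stained with Mito-MPS dye for 30 min. Red aggregate versus green monomer fluorescence reports membrane potential.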

[2] = qHTS assay for small molecule disruptors of the mitochondrial membrane potential - 5 hr assay (AID 651755; calls by dose curve; further: on the % scale 0 is the no-effect control and ±100 the full control effect; nearly all actives have a fitted effect of over 40% in size)
In short: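 HepG2, 2,000 cells/well, overnight attach; cpd or DMSO 5 hr, 37C/5% CO2; Mito-MPS 30 min 37C; fluor 490/535 + 540/590 nm.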

[3] = target: Tumor necrosis factor (Homo sapiens) (UniProt P01375); test: qHTS assay to identify small molecules that stimulate Tumor Necrosis Factor-alpha (TNF-alpha) secretion (AID 651757; active means well fitted curve in the direction sought with a large enough effect in the signal ratio; the % refers to the signal ratio; further: 0% is about no effect)
In short: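 THP-1 cells were exposed to compounds for 17 hrs at 37 C, after which secreted TNF-alpha was measured by homogeneous HTRF (TR-FRET) using cryptate- and XL665-labeled anti-TNF-alpha antibodies, read after 3 hr at room temperature.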

[4] = qHTS assay for environmental chemicals that activate the Aryl hydrocarbon Receptor (AhR) signaling pathway (AID 651777); conditions: 1A2-DRE human hepatoma cells, luciferase, 24 h; activation: hits give high values; further: % of control where 0% means no effect; nearly all actives have a fitted effect of over 15% in size
In short: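 Human hepatoma 1A2-DRE cells, stably carrying a dioxin response element and CYP1A2 promoter driving luciferase, were exposed to compounds for 24 hr at 37 C and 5% CO2. Luciferase signal was then read after 30 min One-Glo at room temperature.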

[5] = target: Peroxisome proliferator-activated receptor alpha (Homo sapiens) (UniProt Q07869); test: qHTS assay for small molecule agonists of the peroxisome proliferator-activated receptor alpha (PPARalpha) signaling pathway (AID 651778); conditions: PathHunter PPARalpha complementation, chemiluminescence, 6 h; hits give high values; further: % of control where 0% means no effect
In short: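 Chemiluminescence from complemented enzyme reported PPARalpha activation in cells after 6 hr of compound treatment at 37 C. The detection reagent was incubated for 60 min at room temperature, and compounds were scored as agonists.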

[6] = target: Nuclear receptor ROR-gamma (Homo sapiens) (UniProt P51449); test: qHTS assay for small molecule antagonists of the retinoid-related orphan receptor gamma (ROR-gamma) signaling pathway (AID 651802); further: series mostly up to about 92 µM; on the % scale 0 is the no-effect control and ±100 the full control effect; nearly all actives have a fitted effect of over 60% in size
In short: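 CHO cells carrying TET-inducible ROR-gamma and an ROR response element–luciferase reporter were exposed to compound, then induced with doxycycline. After 16hr at 37C, luminescence was read; lower signal indicates antagonism.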

[7] = qHTS assay for small molecule agonists of the antioxidant response element (ARE) signaling pathway measured by Nrf2-dependant transcriptional activity (AID 720636; active means well fitted curve in the direction sought with a large enough effect in the repeat runs; an effect the other way counts as inactive or inconclusive; further: % of control where 0% means no effect)
In short: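 ARE-luc HepG2 cells carrying an Nrf2-responsive luciferase reporter were plated in medium with 1% dialyzed FBS, left 6 hr at 37 C to attach, then exposed to compound for 16 hr. Luciferase luminescence was read after ONE-Glo addition.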

[8] = qHTS assay for small molecule antagonists of the retinoid-related orphan receptor gamma (ROR-gamma) signaling pathway - cell viability counter screen (AID 720652; active means well fitted curve in the direction sought with a large enough effect in the repeat runs; an effect the other way counts as inactive or inconclusive;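 further: series mostly up to about 92 µM; compound exposure lasted 16 hr before ATP read; on the % scale 0 is the no-effect control and ±100 the full control effect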)
In short: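 Counter screen in CHO cells carrying TET-inducible ROR-gamma and an ROR response element-luciferase reporter; cells plated 5 hr, compound pinned, doxycycline added, then 16 hr at 37 C. Viability read as intracellular ATP by CellTiter-Glo luminescence.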

[9] = qHTS assay for small molecule agonists of the antioxidant response element (ARE) signaling pathway measured by Nrf2-dependant transcriptional activity - cell viability counter screen (AID 720653; active means well fitted curve in the direction sought with a large enough effect in the repeat runs; an effect the other way counts as inactive or inconclusive; further: on the % scale 0 is the no-effect control and ±100 the full control effect); conditions: ARE-bla HepG2 viability, CellTiter-Glo ATP luminescence, 16 h; hits give low values
In short: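 Cytotoxicity counter screen: intracellular ATP quantified by CellTiter-Glo luminescence in the same ARE-bla HepG2 plates, after 16 h compound exposure and a 2 h beta-lactamase substrate step.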

[10] = qHTS assay for cell viability of HEK293 cells (AID 743288); conditions: ATP luminescence (CellTiter-Glo), 18 h, hits give low values; further: on the % scale 0 is the no-effect control and ±100 the full control effect; nearly all actives have a fitted effect of over 50% in size
In short: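 HEK293 parental, 2,000 cells/well; ≥5 h pre-incubation 37 C; pintool compound addition; 18 h, 37 C; CellTiter-Glo 30 min RT; luminescence read.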

[11] = qHTS assay for cell viability of the p53RE-bla HCT-116 cell line (AID 743292); further: on the % scale 0 is the no-effect control and ±100 the full control effect; nearly all actives have a fitted effect of over 55% in size
In short: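 CellSensor p53RE-bla HCT-116 cells, 4,000/well, preincubated 5 h at 37 C, then exposed to compounds in DMSO for 16 h at 37 C. Viability read as CellTiter-Glo luminescence (intracellular ATP) after 30 min at room temperature.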

[12] = target: Nuclear receptor subfamily 1 group I member 2 (Rattus norvegicus) (UniProt Q9R1A7); test: qHTS assay for small molecule activators of the rat pregnane X receptor (rPXR) signaling pathway (AID 651751; call rule not given here; further: 0% is about no effect); conditions: rPXR reporter cells, luciferase (One-Glo), 24 h
[13] = qHTS assay for small molecule activators of the human pregnane X receptor (PXR) signaling pathway (AID 720659; call rule not given here; further: 0% is about no effect)
[14] = qHTS assay to identify small molecules that stimulate interleukin-8 (IL-8) secretion (AID 651758; active means well fitted activation curve with a large enough effect in the signal ratio; the % refers to the signal ratio; further: 0% is about no effect)
In short: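 Secreted IL-8 measured by TR-FRET sandwich (cryptate and XL665 antibodies) from THP-1 cells exposed to compound overnight (16 hrs, 37 C).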

Tumor necrosis factor (Homo sapiens), sequence (P01375 whole entry, looked up): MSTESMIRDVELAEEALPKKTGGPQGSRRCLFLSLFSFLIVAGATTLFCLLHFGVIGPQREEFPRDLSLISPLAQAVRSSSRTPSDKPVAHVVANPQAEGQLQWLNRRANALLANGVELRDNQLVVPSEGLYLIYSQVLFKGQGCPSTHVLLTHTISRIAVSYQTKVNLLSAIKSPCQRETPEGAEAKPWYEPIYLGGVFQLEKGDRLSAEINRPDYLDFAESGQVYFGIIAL
Peroxisome proliferator-activated receptor alpha (Homo sapiens), sequence (Q07869 whole entry, looked up): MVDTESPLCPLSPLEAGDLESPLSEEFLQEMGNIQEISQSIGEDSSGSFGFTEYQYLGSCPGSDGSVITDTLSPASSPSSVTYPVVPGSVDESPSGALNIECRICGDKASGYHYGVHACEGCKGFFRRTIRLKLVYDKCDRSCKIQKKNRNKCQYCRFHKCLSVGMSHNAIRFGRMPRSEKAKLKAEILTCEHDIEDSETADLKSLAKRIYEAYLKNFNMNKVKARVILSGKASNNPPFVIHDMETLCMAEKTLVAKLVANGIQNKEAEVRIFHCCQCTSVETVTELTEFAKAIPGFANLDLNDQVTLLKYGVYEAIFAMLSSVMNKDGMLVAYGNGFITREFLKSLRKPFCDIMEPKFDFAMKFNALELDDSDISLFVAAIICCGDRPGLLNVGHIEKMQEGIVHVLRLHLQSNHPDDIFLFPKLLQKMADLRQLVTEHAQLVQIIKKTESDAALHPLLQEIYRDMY
Nuclear receptor subfamily 1 group I member 2 (Rattus norvegicus), sequence (Q9R1A7 whole entry, looked up): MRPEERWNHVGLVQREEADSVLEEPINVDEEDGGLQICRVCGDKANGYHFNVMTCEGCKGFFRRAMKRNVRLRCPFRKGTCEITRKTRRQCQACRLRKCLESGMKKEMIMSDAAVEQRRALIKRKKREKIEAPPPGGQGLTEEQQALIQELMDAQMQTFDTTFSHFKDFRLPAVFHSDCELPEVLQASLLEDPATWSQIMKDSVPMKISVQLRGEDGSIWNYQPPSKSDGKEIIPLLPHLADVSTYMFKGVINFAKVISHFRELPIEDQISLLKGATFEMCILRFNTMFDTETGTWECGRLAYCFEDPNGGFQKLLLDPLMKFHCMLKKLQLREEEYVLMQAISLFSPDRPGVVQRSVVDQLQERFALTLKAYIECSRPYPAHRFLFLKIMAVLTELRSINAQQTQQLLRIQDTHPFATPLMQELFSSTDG
Nuclear receptor ROR-gamma (Homo sapiens), sequence (P51449 whole entry, looked up): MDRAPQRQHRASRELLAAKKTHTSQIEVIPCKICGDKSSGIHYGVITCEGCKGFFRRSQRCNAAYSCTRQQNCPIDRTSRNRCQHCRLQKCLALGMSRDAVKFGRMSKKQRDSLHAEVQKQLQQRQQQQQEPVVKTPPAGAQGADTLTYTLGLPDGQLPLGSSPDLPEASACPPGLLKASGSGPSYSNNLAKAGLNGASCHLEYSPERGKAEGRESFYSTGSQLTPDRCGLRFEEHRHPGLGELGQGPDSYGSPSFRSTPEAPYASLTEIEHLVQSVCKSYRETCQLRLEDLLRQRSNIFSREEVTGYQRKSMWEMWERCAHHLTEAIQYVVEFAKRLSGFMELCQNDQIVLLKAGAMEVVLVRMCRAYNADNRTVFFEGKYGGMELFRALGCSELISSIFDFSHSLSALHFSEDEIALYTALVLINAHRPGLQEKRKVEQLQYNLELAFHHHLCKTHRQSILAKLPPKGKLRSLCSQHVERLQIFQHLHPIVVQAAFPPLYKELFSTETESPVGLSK

O=C(O)c1ccc(Cl)cc1Cl
inactive: Potency [1] | Potency [2] | Potency [3] | activation [4] -0.705% | max response [5] -5.53% | Potency [6] | outcome [7] | Potency [8] | max response [9] -0.648% | max response [10] 4.16% | Potency [11] | max response [12] 4.22% | outcome [13]

Cc1ccc(Cl)cc1N
inactive: Potency [1] | Potency [2] | Potency [3] | activation [4] -0.729% | max response [5] -6.36% | Potency [6] | outcome [7] | Potency [8] | max response [9] 6.01% | max response [10] 3.66% | Potency [11] | max response [12] 0.767% | outcome [13]

O=[N+]([O-])c1ccc(CCO)cc1
inactive: Potency [1] | Potency [2] | Potency [3] | activation [4] 0.416% | max response [5] -1.57% | Potency [6] | outcome [7] | Potency [8] | max response [9] -24.2% | max response [10] -6.69% | Potency [11] | max response [12] 0.179% | outcome [13]

COc1ccccc1[N+](=O)[O-]
inactive: Potency [1] | Potency [2] | Potency [3] | activation [4] 0.316% and 0.0004% | max response [5] -1.42% and -1.21% | Potency [6] | outcome [7] | Potency [8] | max response [9] -18.6% and -4.26% | max response [10] -1.85% and -1.91% | Potency [11] | max response [12] 1.11% and 2.57% | outcome [13]

CCCCCO
inactive: Potency [1] | Potency [2] | Potency [3] | activation [4] 0.0119% | max response [5] -2.11% | Potency [6] | outcome [7] | Potency [8] | max response [9] 3.66% | max response [10] 0.87% | Potency [11] | max response [12] -1.89% | outcome [13]

CC/C(C)=N/O
inactive: Potency [1] | Potency [2] | Potency [3] | Potency [14] | Potency [6] | outcome [7] | Potency [8] | max response [9] -8.91% | max response [10] 6.15% | Potency [11] | max response [12] 5.17% | outcome [13]

CCCCCCCCCCCCOCC1CO1 (stereo not drawn)
inactive: Potency [1] | Potency [2] | Potency [3] | activation [4] 0.152% | max response [5] -0.128% | Potency [6] | outcome [7] | Potency [8] | max response [9] 2.47% | max response [10] -5.24% | Potency [11] | max response [12] 1.3% | outcome [13]

N#CC1(O)CCCCC1
inactive: Potency [1] | Potency [2] | Potency [3] | Potency [14] | activation [4] 2.1% | Potency [6] | outcome [7] | Potency [8] | max response [9] 5.72% | max response [10] 1.77% | Potency [11] | max response [12] 2.59%

CC(=O)c1nccs1
inactive: Potency [1] | Potency [2] | Potency [3] | Potency [14] | max response [5] -1.62% | Potency [6] | outcome [7] | Potency [8] | max response [9] 25.7% | max response [10] -7.91% | Potency [11] | max response [12] 8.24% | outcome [13]

CC(C)(C)OC=O
inactive: Potency [1] | Potency [2] | Potency [3] | Potency [14] | activation [4] -1.07% | Potency [6] | outcome [7] | Potency [8] | max response [9] 9.86% | max response [10] 5.3% | Potency [11] | max response [12] 3.48% | outcome [13]

O=C(O)/C=C/C(=O)O
inactive: Potency [1] | Potency [2] | Potency [3] | Potency [14] | max response [5] -1.33% | Potency [6] | outcome [7] | max response [9] 17.2% | max response [10] -0.445% | Potency [11] | max response [12] 2.11% | outcome [13]

COC(=O)CS
inactive: Potency [1] | Potency [2] | Potency [3] | activation [4] -0.254% | max response [5] -1.38% | Potency [6] | outcome [7] | Potency [8] | max response [9] -0.555% | max response [10] 3.47% | Potency [11] | max response [12] -1.83% | outcome [13]

O=CNc1ccccc1
inactive: Potency [1] | Potency [2] | Potency [3] | activation [4] -0.556% | max response [5] -2.49% | Potency [6] | outcome [7] | Potency [8] | max response [9] -3.88% | max response [10] -2.01% | Potency [11] | max response [12] 1.37% | outcome [13]

C=CCCCCCC
inactive: Potency [1] | Potency [2] | Potency [3] | activation [4] 0.992% | max response [5] -3.21% | Potency [6] | outcome [7] | Potency [8] | max response [9] -7.1% | max response [10] 3.39% | Potency [11] | max response [12] 3.09% | outcome [13]

Cc1cc(C)cc([N+](=O)[O-])c1
inactive: Potency [1] | Potency [2] | Potency [3] | Potency [14] | activation [4] 0.689% | Potency [6] | outcome [7] | Potency [8] | max response [9] -11.8% | max response [10] 1.12% | Potency [11] | max response [12] 1.37% | outcome [13]

Cc1cccc2ccccc12
inactive: Potency [1] | Potency [2] | Potency [3] | activation [4] -0.124% | max response [5] -1.89% | Potency [6] | outcome [7] | Potency [8] | max response [9] -3.61% | max response [10] 1.12% | Potency [11] | max response [12] 3.98% | outcome [13]

CC(O)CC(C)O (stereo not drawn)
inactive: Potency [1] | Potency [2] | Potency [3] | activation [4] -0.953% | max response [5] -0.949% | Potency [6] | outcome [7] | Potency [8] | max response [9] -7.28% | max response [10] 7.82% | Potency [11] | max response [12] 6.25% | outcome [13]
